# Source: PubChem (National Center for Advancing Translational Sciences (NCATS))
# FLuc counter – qHTS profiling assay for firefly luciferase inhibitor/activator using purifed enzyme and Km concentrations of substrates (counterscreen for miR-21 project) | AID 588342, 2011 | Luciferin 4-monooxygenase (Photinus pyralis), P08659 | actives 6.9% (n = 360,000) | Potency, µM (series often up to 57.5 µM), hits mostly inhibitors | purified FLuc, Km substrates, luminescence inhibition; also: nearly all actives have a fitted effect of over 55% in size
# Target sequence (P08659 whole entry, looked up): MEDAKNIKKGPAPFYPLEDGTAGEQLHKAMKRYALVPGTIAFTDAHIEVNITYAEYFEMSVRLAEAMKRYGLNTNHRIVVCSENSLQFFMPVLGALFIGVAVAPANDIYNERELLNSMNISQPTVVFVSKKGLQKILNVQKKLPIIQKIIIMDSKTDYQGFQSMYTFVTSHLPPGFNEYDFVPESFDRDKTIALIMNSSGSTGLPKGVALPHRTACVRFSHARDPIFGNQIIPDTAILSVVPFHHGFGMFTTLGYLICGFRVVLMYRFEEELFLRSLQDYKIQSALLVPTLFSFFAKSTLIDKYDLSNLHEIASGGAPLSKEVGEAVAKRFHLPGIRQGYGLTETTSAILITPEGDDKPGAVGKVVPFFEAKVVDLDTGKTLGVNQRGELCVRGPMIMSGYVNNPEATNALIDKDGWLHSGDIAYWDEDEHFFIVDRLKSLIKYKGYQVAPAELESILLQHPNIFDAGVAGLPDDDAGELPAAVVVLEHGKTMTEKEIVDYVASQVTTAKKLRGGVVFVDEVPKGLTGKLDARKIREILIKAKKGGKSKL
#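 Biochemical qHTS of compounds, final roughly 60 µM downward over six points, against 10 nM purified firefly luciferase using Km concentrations of substrates (10 uM D-luciferin, 10 uM ATP) in Tris acetate pH 7.5 buffer; luminescence output.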
# ELG1 DNA repair – qHTS screen for small molecules that inhibit ELG1-dependent DNA repair in human embryonic kidney (HEK293T) cells expressing luciferase-tagged ELG1. HEK293T ELG1-luciferase reporter, luminescence, 16 h; DNA damage induced by 5-fluorouridine. Potency, µM (titrated, usually from 46.1 µM), usual class: inhibitors. actives 2.3% (n = 330,000); also: nearly all actives have a fitted effect of over 55% in size
#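 Quantitative HTS, concentration-response format. 2,000 cells/well co-treated with 5-fluorouridine and compound, 16 hr in 5% CO2 at 37 °C; ONE-Glo luminescence read after 30 min.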
# NPC1 prom act – qHTS Assay for NPC1 Promoter Activators; Huh7 NPC1 promoter luciferase reporter, 24 h; actives 2.4% (n = 320,000); Potency, µM (highest dose often 9.22 µM), hits mostly activators; also: nearly all actives have a fitted effect of over 60% in size
#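 Readout is luciferase luminescence, reflecting NPC1 promoter activation in stably transfected Huh7 cells after 24 h compound exposure at 37 °C in reduced-serum medium with 10% FBS.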
# SMN2 splice up – qHTS Assay for Enhancers of SMN2 Splice Variant Expression; HEK293 SMN2-luciferase splicing reporter, luminescence, 30-36 h; Potency, µM (series often up to 46.1 µM), actives largely listed as activators; actives 2.8% (n = 210,000); also: nearly all actives have a fitted effect of over 55% in size
#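 HEK293 cells carry an SMN2 minigene-luciferase reporter in which exon 7 inclusion puts luciferase in frame. Cells were seeded at 2000 cells/well, attached for 10-12 hours, then exposed to compounds for 30-36 hours at 37C before ONE-Glo luminescence.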
# Rab9 promoter act – qHTS Assay for Rab9 Promoter Activators; Huh7 Rab9 promoter-luciferase reporter, luminescence, 24 h; actives 2.8% (n = 320,000); Potency, µM (titrated, usually from 9.22 µM), hits mostly activators; AID 485297, 2010; also: nearly all actives have a fitted effect of over 60% in size
#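 Stable Rab9-luc Huh7, 1500 cells/well, 2 h settle; cmpd in DMSO, 24 h, 37 °C/5% CO2; luciferase reagent 10 min RT; luminescence.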
# ELG1 genotoxic – qHTS screen for small molecules that induce genotoxicity in human embryonic kidney (HEK293T) cells expressing luciferase-tagged ELG1 | actives 1.3% (n = 330,000) | Potency, µM (series often up to 46 µM), hits mostly activators | AID 504466, 2011 | HEK293T ELG1-luciferase reporter, luminescence, 16 h; also: nearly all actives have a fitted effect of over 60% in size
#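 HEK293T cells expressing luciferase-tagged ELG1 were exposed to compound or DMSO vehicle for 16 hr at 37 °C and 5% CO2. Luciferase activity was then measured with ONE-Glo after 30 min at room temperature.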
# A number is an active result; - = inactive; ? = inconclusive; . = no result given; [ ] = remark or other dose. This is a sample that favours compounds with a hit; in the whole collection about 9.2% have one here. Calls follow the shape of the dose curve; as a rule, active = well fitted curve in the direction sought with a large enough effect; inconclusive = small, poorly fitted or top-dose-only effect, or another doubt; inactive = no such curve, though single readings can be large; an effect the other way counts as inactive or inconclusive.
SMILES,FLuc counter,ELG1 DNA repair,NPC1 prom act,SMN2 splice up,Rab9 promoter act,ELG1 genotoxic
COc1ccc(-c2ccc(SCC(=O)Nc3cc(C)on3)nn2)cc1OC,-[2.3 µM],-,-,.,?,-
Fc1ccc(-c2nc(-c3cccs3)no2)cc1,1.3µM,?,2µM,.,1.8µM,?
Cc1ccccc1C(=O)OCc1nnc(-c2ccc(Cl)cc2)o1,19µM,?,-,-,-,-
Cc1n[nH]c(C)c1CCc1nc2c3ccccc3nc(SCC(N)=O)n2n1,-,23.1µM,-,-,-,-
Cc1cccc(-c2oc3ccccc3c2-c2ccc3c(c2)OCO3)c1,-,-,-,.,-,-
COC(=O)C1=C(C(=O)OC)C(c2ccccc2O)c2sc(=O)[nH]c2S1 (centres undefined),-,?,-,-,-,-
CCc1cccc(C)c1NC(=O)CN1CCCN(Cc2ccccc2Cl)S1(=O)=O,-,.,.,.,.,.
C/C(=N\NC(=O)c1cc(Cl)ccc1O)c1ccc(Br)s1,6.7µM,?,4µM,4µM,3.5µM,-
C=Cc1ccccc1C=C,.,.,.,-,.,.
COc1ccc(NS(=O)(=O)c2ccc(N/N=C(\C)c3ccncc3)c([N+](=O)[O-])c2)cc1,-,18.4µM,-,-,-,-
Oc1c(Br)cc(C2N=C(c3ccccc3)NO2)cc1Br (centres undefined),16.9µM,?,-,-,-,-
Nc1nn(-c2ccccc2)c(N)c1N=Nc1ccccc1F,0.95µM,?,0.56µM,3.5µM,0.45µM,?
O=C(OCC(=O)N1CCN(c2ccc(F)cc2)CC1)c1cnc2ccccc2n1,.,?,.,.,.,-
O=C(NNC(=O)C1CCN(S(=O)(=O)c2ccc(Cl)cc2)CC1)c1ccccc1O,-,-,-,.,-,-
O=C(O)/C=C\C(=O)Nc1ccccn1,.,.,.,-[9.22 µM],.,.
Cc1cc(NC(=O)C2CCCC2)nc2c1c(=O)oc1ccccc12,-,20.6µM,-,-,-,-
CC1CCCN(c2c([N+](=O)[O-])cc(C(=O)O)cc2[N+](=O)[O-])C1 (centres undefined),?,?,-,-,-,-
O=C(NCC(c1ccco1)N1CCCC1)c1cc2cc(Cl)ccc2o1 (centres undefined),-,?,-,.,-,-
CCCCCCC(=O)N1CCC(c2nc3c(nnn3Cc3ccccc3Cl)c(=O)[nH]2)CC1,-,?,-,-,-,-
COC(=O)NNC(=O)c1ccccc1OC,-,-,-,-,-,-
CC(=O)c1cccc(NC(=O)c2ccc(CN3CCc4ccccc4C3)cc2)c1,?,8.2µM,-,.,-,-
c1nc(N2CCNCC2)c2cc(-c3ccc4c(c3)OCO4)ccc2n1,.,.,.,-,.,.
CC(=O)Nc1ccc(N/C=C/C(=O)c2ccco2)cc1,11µM,?,3.2µM,28µM,1.6µM,4.6µM
Cc1ccc(NNC(=O)c2ccno2)c(C)c1,-,13µM,-,.,-,-
COC(=O)c1cc(C(=O)OCC(=O)c2ccc3c(c2)NC(=O)CO3)cc([N+](=O)[O-])c1,-,-,-,.,-,-
SMILES,FLuc counter,ELG1 DNA repair,NPC1 prom act,SMN2 splice up,Rab9 promoter act,ELG1 genotoxic
CCc1cccc(C)c1NC(=O)CCCn1nc(C)c2sc3ccccc3c2c1=O,-,.,.,.,.,.
O=C(COC(=O)c1cccnc1Cl)NCc1cccs1,-,-,-,-,-,-
Cn1cccc1C(=O)OCC(=O)Nc1ccc2c(c1)CCC2,?,?,?,-,?,21µM
COC(=O)c1ccc2c(c1O)C(=O)c1ccccc1C2=O,8.5µM,?,-,-,-,?
CC(C)(C)OC(=O)[C@H](Cc1ccccc1)NC(=O)c1nc[nH]c1C(=O)N1CCc2ccccc2C1,-,-,-,.,-,-
CC1=NC(=O)C(N=Nc2cccc(C(=O)O)c2)N1c1ccccc1 (centres undefined),0.43µM,?,?,0.5µM,1.3µM,?
Cc1ccc(NC(=O)C2=CC=CN3CCS(=O)(=O)N=C23)cc1,?,?,-,.,-,-
COc1ccc(NC(=O)CCC2COc3ccccc3O2)c(OC)c1 (centres undefined),-,-,-,-,-,-
CC1CCN(CC(=O)Nc2cccc(Cl)c2)CC1,-,-,-,-,-,-
COc1cc(/C=C2/CCC/C(=C\c3cc(O)c(OC)c(Cl)c3)C2=O)cc(Cl)c1O,?,15µM,-,-,-,-
Cc1ccc(C)c(N2CCN(C(=O)CS(=O)(=O)c3cccc4nsnc34)CC2)c1,-,.,.,.,.,.
COC(=O)c1ccc(CNC(=O)c2ccc(OCC(=O)N3CCOCC3)c(OC)c2)cc1,-,-,-,.,-,-
CCn1c(-c2ccccc2Cl)nn(CC(=O)Nc2ccc(OC)cc2)c1=S,-,-,-,-,-,-
Cc1ccc(OCCCN2C(=O)C(=O)c3cccc(C)c32)cc1,24µM,-,-,-,-,-
COc1cc(/C=C2\C(=O)NN(c3ccc(C)cc3)C2=O)cc([N+](=O)[O-])c1O,27µM,-,-,-,-,-
Cc1ccc(-n2[nH]c3c4c(ccc3c2=O)C(=O)c2ccccc2C4=O)cc1,-,-,-,-,-,-
N/C(=N\OC(=O)c1ccc(Cl)cc1)c1ccccn1,0.0757µM,?,0.562µM,7.08µM,1.41µM,?
Nc1c(-c2ccccc2)n[nH]c1-c1ccccc1,-[2.3 µM],?,2.8µM,13µM,?,?
N#C/C(=C\Nc1ccccn1)C(=O)C1CC1,.,.,.,-[9.22 µM],.,.
COc1ccc2nc(SCC(=O)N3CCCCC3)c(C#N)cc2c1,-,-,-,.,-,-
CN(C)c1cccc(NC(=O)c2ccco2)c1,-,?,-,-,-,-
O=C(CCCN1C(=O)/C(=C/c2ccccc2)SC1=S)Nc1ccc(C(=O)O)c(O)c1,12µM,-,-,.,-,-
CC1(c2ccccc2)NC(=O)N(CC(=O)Nc2ccc(C(N)=O)cc2)C1=O (centres undefined),-,-,-,.,-,-
O=C1CN(C(=O)/C=C/c2ccco2)c2ccccc2N1,-,-,-,-,-,-
COc1cccc(-c2nc(CS(=O)(=O)CC(=O)Nc3cc(OC)ccc3OC)c(C)o2)c1,-,-,-,.,-,-
Cc1ccccc1NC(=O)N1c2ccccc2CC1C (centres undefined),?,-,-,-,-,-
CCN(CC)c1ccc(C(=O)NC(=S)N2CCN(Cc3ccc4c(c3)OCO4)CC2)cc1,21µM,-,-,-,-,-
CCCC(=O)NCCc1c(I)[nH]c2ccc(OC)cc12,.,.,.,-,.,.
CCOc1ccccc1NC(=O)C(=O)N/N=C/c1cc(Br)ccc1O,-,?,-,-,-,?
